Measurements published in PubChem BioAssay (Tox21).
Inconclusive results are not listed. Calls of active or inactive are those of the source. Calls come from the whole dose curve.

What was measured:
[1] = molecular target: Acetylcholinesterase (Homo sapiens) (UniProt P22303); test: Acetylcholinesterase (AChE) small molecule antagonists: colormetric cell-based qHTS assay (AID 1347395); note: nearly all actives have a fitted effect of over 30% in size
Procedure, shortened: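 Endogenous AChE of human neuroblastoma SH-SY5Y cells was measured with an Ellman-type DTNB/acetylthiocholine mix. Compound pretreatment lasted 30 min at 37 C; substrate reaction ran 90 min at 37 C.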

[2] = molecular target: Acetylcholinesterase (Homo sapiens) (UniProt P22303); test: Acetylcholinesterase (AChE) small molecule antagonists: enzyme-based qHTS assay (AID 1347397); conditions: Potency: AChE enzyme activity inhibition; outcome: AChE enzyme activity inhibition; note: nearly all actives have a fitted effect of over 55% in size
Procedure, shortened: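 rhAChE 50 mU/mL (dispensed) + cpd or DMSO, 30 min RT; add DTNB/acetylthiocholine cocktail, 10 min RT; colorimetric thiocholine readout. qHTS, 1536-well format.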

[3] = molecular target: Acetylcholinesterase (Homo sapiens) (UniProt P22303); test: Acetylcholinesterase (AChE) small molecule antagonists: fluorescence cell-based qHTS assay (AID 1347398); conditions: Potency: AChE activity; outcome: AChE activity; note: nearly all actives have a fitted effect of over 50% in size
Procedure, shortened: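 Read-out is Thiolite Green fluorescence at Ex/Em = 490/520 nm, formed by reaction with thiocholine released when cellular AChE in SH-SY5Y cells hydrolyzes acetylthiocholine. Compounds were preincubated 30 min at 37 C before substrate.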

[4] = molecular target: Acetylcholinesterase (Homo sapiens) (UniProt P22303); test: Acetylcholinesterase (AChE) small molecule antagonists: enzyme-based qHTS assay with human liver microsomes (AID 1347399); conditions: Potency: qHTS inhibition; outcome: qHTS inhibition; note: nearly all actives have a fitted effect of over 60% in size
Procedure, shortened: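 Recombinant human AChE (50 mU/mL in the enzyme mix) and human liver microsomes (0.25 mg/mL final) were preincubated with compound and NADPH (0.25 mg/mL final) for 30 min at 37 C. Acetylthiocholine/DTNB was then added; thiocholine was read colorimetrically after 10 min at room temperature.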
% is set by controls: 0 for no effect and ±100 for the full control effect; potency is the fitted concentration of half-maximal effect.

Acetylcholinesterase (Homo sapiens), sequence (P22303 whole entry, looked up): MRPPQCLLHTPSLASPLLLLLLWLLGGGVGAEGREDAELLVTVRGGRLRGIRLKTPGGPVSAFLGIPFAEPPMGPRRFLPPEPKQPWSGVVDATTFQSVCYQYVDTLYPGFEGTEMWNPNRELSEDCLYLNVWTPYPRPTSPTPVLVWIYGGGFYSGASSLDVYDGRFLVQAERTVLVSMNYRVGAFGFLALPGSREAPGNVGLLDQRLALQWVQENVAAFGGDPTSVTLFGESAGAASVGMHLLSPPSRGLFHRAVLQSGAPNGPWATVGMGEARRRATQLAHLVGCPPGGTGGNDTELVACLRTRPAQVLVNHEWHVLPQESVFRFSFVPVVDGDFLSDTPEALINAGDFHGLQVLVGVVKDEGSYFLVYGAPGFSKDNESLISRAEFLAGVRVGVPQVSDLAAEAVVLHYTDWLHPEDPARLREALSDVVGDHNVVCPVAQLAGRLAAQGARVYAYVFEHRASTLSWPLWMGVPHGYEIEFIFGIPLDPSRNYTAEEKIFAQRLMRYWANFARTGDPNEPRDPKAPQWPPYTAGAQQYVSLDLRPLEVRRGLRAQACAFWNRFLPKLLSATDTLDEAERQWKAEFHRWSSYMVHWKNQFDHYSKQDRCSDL

CC(CCc1ccc2c(c1)OCO2)NN (centres undefined)
inactive: Potency [1] | Potency [2] | Potency [3] | Potency [4]

O=C(O)c1cc(Cl)cc([N+](=O)[O-])c1Cl
inactive: Potency [1] | Potency [2] | Potency [3] | Potency [4]

Cc1ncc([N+](=O)[O-])n1CC(C)O (centres undefined)
inactive: Potency [1] | Potency [2] | Potency [3] | Potency [4]

CC(CC1c2ccccc2CCc2ccccc21)CN(C)C (centres undefined)
inactive: Potency [1] | Potency [2] | Potency [3] | Potency [4]

Cc1nc2ccccc2n1Cc1ccc(Cl)cc1
inactive: Potency [1] | Potency [2] | Potency [3] | Potency [4]

COC(=O)[C@]1(C)CCC[C@@]2(C)[C@H]1CC=C1C=C(C(C)C)CC[C@@H]12
inactive: Potency [1] | Potency [2] | Potency [3] | Potency [4]

CC(C)CC(O)Cc1ccccc1 (centres undefined)
inactive: Potency [1] | Potency [2] | Potency [3] | Potency [4]

O=C(O)c1cccc(C(F)(F)F)c1
inactive: Potency [1] | Potency [2] | Potency [3] | Potency [4]

CCC(=O)C(=O)CC
inactive: Potency [1] | Potency [2] | Potency [3] | Potency [4]

CCOc1ccc(NS(=O)(=O)c2ccc(N)cc2)nn1
inactive: Potency [1] | Potency [2] | Potency [3] | Potency [4]

N=C(N)S(=O)O
inactive: Potency [1] | Potency [2] | Potency [3] | Potency [4]

CC/C=C\CC/C=C/CO
inactive: Potency [1] | Potency [2] | Potency [3] | Potency [4]

COC(=O)CC(C(C)=O)C(=O)OC (centres undefined)
inactive: Potency [1] | Potency [2] | Potency [3] | Potency [4]

CCOC(=O)CS
inactive: Potency [1] | Potency [2] | Potency [3] | Potency [4]

O=C(OCC(COC(=O)c1ccccc1)(COC(=O)c1ccccc1)COC(=O)c1ccccc1)c1ccccc1
inactive: Potency [1] | Potency [2] | Potency [3] | Potency [4]

NNc1nc(-c2ccc(N)cc2)cs1
inactive: Potency [1] | Potency [2] | Potency [3] | Potency [4]

CC(C)c1ccc2oc3nc(N)c(C(=O)O)cc3c(=O)c2c1
inactive: Potency [1] | Potency [2] | Potency [3] | Potency [4]

CCN(CC)CCCN(c1ccccc1)C1Cc2ccccc2C1
inactive: Potency [1] | Potency [2] | Potency [3] | Potency [4]

COc1cccc([C@H](O)C2CCN(CCc3ccc(F)cc3)CC2)c1OC
inactive: Potency [1] | Potency [2] | Potency [3] | Potency [4]

CC[C@H]1CC[C@H](NCc2cc3c(cc2OC)[C@H]2C[C@H]2C(=O)N3C)[C@H](c2ccccc2)N1
active: Potency [1] 31.7 µM | Potency [3] 35.6 µM
inactive: Potency [2] | Potency [4]

CCN1CCC[C@H]1CNC(=O)c1c(OC)ccc(Br)c1OC
inactive: Potency [1] | Potency [2] | Potency [3] | Potency [4]

CC(O)C(C)O (centres undefined)
inactive: Potency [1] | Potency [2] | Potency [3] | Potency [4]

NCC(=O)O
inactive: activity, negative = inhibition [1] 0.505% [at 23.6 µM] | activity change, negative = inhibition [2] 0.147% [at 23.6 µM] | activity change, negative = inhibition [3] 6.61% [at 23.8 µM] | activity change, negative = inhibition [4] 0.434% [at 23.6 µM]

C/C=C(\C)C(=O)OCC/C=C\CC
inactive: Potency [1] | Potency [2] | Potency [3] | Potency [4]

COC(=O)CCCCCCCCC(=O)OC
inactive: Potency [1] | Potency [2] | Potency [3] | Potency [4]

CC(=O)C1CCCCC1=O (centres undefined)
inactive: Potency [1] | Potency [2] | Potency [3] | Potency [4]

CCCC(=O)C(CC)Sc1ccoc1C (centres undefined)
inactive: Potency [1] | Potency [2] | Potency [3] | Potency [4]

C=C(C)CCCC
inactive: Potency [1] | Potency [2] | Potency [3] | Potency [4]

CCCCNC1CC(C)(C)NC(C)(C)C1
inactive: Potency [1] | Potency [2] | Potency [3] | Potency [4]

O=C(C1CCCCC1)N1CC(=O)N2CCCc3ccccc3C2C1 (centres undefined)
inactive: Potency [1] | Potency [2] | Potency [3] | Potency [4]

C=C(C)C(=O)OC1CC(C)CC(C)(C)C1 (centres undefined)
inactive: Potency [1] | Potency [2] | Potency [3] | Potency [4]

C=CS(=O)(=O)O
inactive: Potency [1] | Potency [2] | Potency [3] | Potency [4]

CC[N+](C)(CC)CCOC(=O)C(O)(c1ccccc1)C1CCCCC1 (centres undefined)
inactive: Potency [1] | Potency [2] | Potency [3] | Potency [4]

CCCCCCOc1ccc(N)cc1
inactive: Potency [1] | Potency [2] | Potency [3] | Potency [4]

C=C(C)C(=O)OC
inactive: Potency [1] | Potency [2] | Potency [3] | Potency [4]

CCN(CC)CCOc1ccc2c(c1)C(=O)c1cc(OCCN(CC)CC)ccc1-2
active: Potency [1] 0.776 µM | Potency [2] 1.55 µM | Potency [3] 0.55 µM | Potency [4] 5.49 µM

C=C(C)CCO
inactive: Potency [1] | Potency [2] | Potency [3] | Potency [4]

CCOC(=O)c1ccc(O)c(O)c1
inactive: Potency [1] | Potency [2] | Potency [3] | Potency [4]

CCOC(=O)CC(C)O (centres undefined)
inactive: Potency [1] | Potency [2] | Potency [3] | Potency [4]

CC(C)Cn1cnc2c(N)nc3ccccc3c21
inactive: activity, negative = inhibition [1] -1.3% [at 23.6 µM] | activity change, negative = inhibition [2] -0.415% [at 23.6 µM] | activity change, negative = inhibition [3] -8.86% [at 23.8 µM] | activity change, negative = inhibition [4] 1.68% [at 23.6 µM]

CN1CCN(C2=Nc3ccccc3Sc3ccc(Cl)cc32)CC1
inactive: Potency [1] | Potency [2] | Potency [3] | Potency [4]
